Screens: PubChem, National Center for Advancing Translational Sciences (NCATS)
Only some compounds are listed: those with a hit (about 7.5% of all), similar ones and a draw of the others.
ELG1 genotox: genotoxicity induction in ELG1-luciferase HEK293T cells. 330,000 compounds, 1.3% hits. HEK293T ELG1-luciferase reporter, luminescence, 16 h. Potency, µM (highest dose often 46 µM), hits mostly activators; note: nearly all actives have a fitted effect of over 60% in size
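HEK293T cells expressing luciferase-tagged ELG1 were exposed to compound or DMSO vehicle for 16 hr at 37 °C and 5% CO2. Luciferase activity was then measured with ONE-Glo after 30 min at room temperature.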
KinaseGlo FLuc: counter-screen: inhibitors of Kinase-Glo firefly luciferase; Q27757; Potency, µM (doses to about 38.3 µM), hits mostly inhibitors; 200,000 compounds, 0.28% hits; Kinase-Glo luciferase, ATP luminescence, 8 min; note: nearly all actives have a fitted effect of over 60% in size
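Light output from Kinase-Glo luciferase with luciferin and 10 uM ATP in 50 mM imidazole pH 7.2, KCl, MgCl2, Tween 20, BSA; compound pin-delivered, 8-min ambient incubation, then luminescence read.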
Rab9 prom act: activates the Rab9 promoter | Huh7 Rab9 promoter-luciferase reporter, luminescence, 24 h | Potency, µM (doses to about 9.22 µM), usual class: activators | AID 485297 | 320,000 compounds, 2.8% hits; note: nearly all actives have a fitted effect of over 60% in size
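Rab9 promoter-driven luciferase in stably transfected Huh7 cells; 1500 cells/well rested 2 h, exposed to compound in DMSO for 24 h at 37 °C, 5% CO2. Luminescence read 10 min after adding luciferase reagent at ambient temperature.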
NPC1 promoter act: activates the NPC1 promoter | Huh7 NPC1 promoter luciferase reporter, 24 h | Potency, µM (doses to about 9.22 µM), most hits filed as activators | 320,000 compounds, 2.4% hits | AID 485313; note: nearly all actives have a fitted effect of over 60% in size
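Readout is luciferase luminescence, reflecting NPC1 promoter activation in stably transfected Huh7 cells after 24 h compound exposure at 37 °C in reduced-serum medium with 10% FBS.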
FLuc modulator: inhibits or activates purified firefly luciferase, miR-21 counter-screen | P08659 | 360,000 compounds, 6.9% hits | purified FLuc, Km substrates, luminescence inhibition | Potency, µM (doses to about 57.5 µM), usual class: inhibitors; note: nearly all actives have a fitted effect of over 55% in size
Target sequence (P08659 whole entry, looked up): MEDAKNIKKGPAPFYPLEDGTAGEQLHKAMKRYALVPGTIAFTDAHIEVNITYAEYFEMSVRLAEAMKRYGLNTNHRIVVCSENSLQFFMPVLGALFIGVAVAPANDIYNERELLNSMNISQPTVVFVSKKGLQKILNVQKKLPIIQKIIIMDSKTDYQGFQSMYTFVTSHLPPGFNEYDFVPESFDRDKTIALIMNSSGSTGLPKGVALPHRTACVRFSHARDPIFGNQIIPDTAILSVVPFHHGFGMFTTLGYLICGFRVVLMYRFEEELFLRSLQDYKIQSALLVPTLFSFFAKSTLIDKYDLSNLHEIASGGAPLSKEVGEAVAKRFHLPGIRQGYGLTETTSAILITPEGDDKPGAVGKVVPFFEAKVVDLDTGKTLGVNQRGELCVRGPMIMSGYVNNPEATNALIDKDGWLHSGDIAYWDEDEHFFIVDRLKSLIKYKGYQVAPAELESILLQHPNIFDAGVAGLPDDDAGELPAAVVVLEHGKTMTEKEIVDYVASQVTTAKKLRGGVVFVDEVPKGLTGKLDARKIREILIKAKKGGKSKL
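Purified P. pyralis luciferase, 10 nM final, with Km-level 10 uM D-luciferin and 10 uM ATP in 50 mM Tris acetate pH 7.5, 10 mM Mg acetate, 0.01% Tween-20, 0.05% BSA; 6-point qHTS titration about 60 µM downward; luminescence read.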
SMN2 splice enh: enhancers of SMN2 splice variant expression; HEK293 SMN2-luciferase splicing reporter, luminescence, 30-36 h; Potency, µM (top dose mostly 46.1 µM), usual class: activators; 210,000 compounds, 2.8% hits; AID 1458; note: nearly all actives have a fitted effect of over 55% in size
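HEK293 cells carry an SMN2 […]–luciferase reporter in which exon 7 inclusion puts luciferase in frame. Cells were plated 10-12 h before compound addition, then incubated 30-36 h at 37C. ONE-Glo luminescence was read; sodium butyrate at 4.5 mM final served as control.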
A number is an active result; i = inactive; ? = inconclusive; nt = no result given; ! = not confirmed by another sample; [ ] = another dose, or the depositor's remark. Calls come from the whole dose curve; as a rule, active = well fitted curve in the direction sought with a large enough effect; inconclusive = small, poorly fitted or top-dose-only effect, or another doubt; inactive = no such curve, though single readings can be large; an effect the other way counts as inactive or inconclusive.

SMILES | ELG1 genotox | KinaseGlo FLuc | Rab9 prom act | NPC1 promoter act | FLuc modulator | SMN2 splice enh
Cc1ccc2c(=O)cc(C(=O)N(Cc3ccc(C(C)(C)C)cc3)C3CCS(=O)(=O)C3)oc2c1 (stereo not given) | nt | nt | nt | nt | i | i
Cc1cc(OCC(=O)Nc2ccncc2)ccc1Cl | i | nt | i | i | ? | nt
CCOc1ccccc1NC(=O)Cn1cc(C(=O)c2ccc(Cl)cc2)c(=O)c2ccc(C)nc21 | nt | nt | nt | nt | i | nt
O=C(CSc1ccc(-c2ccccn2)nn1)Nc1ccc(F)c(F)c1 | ? | nt | i | i | 13µM | nt
O=C(N/N=C/C=C/c1ccccc1[N+](=O)[O-])c1cccs1 | i | i | i | i | ? | i
O=C(O)[C@@H]1[C@@H]2O[C@H]([C@@H](Br)[C@H]2Br)[C@H]1C(=O)O | nt | i[7.66 µM] | nt | nt | nt | i[9.22 µM]
COc1ccccc1/C=C/C(C)=O | i | i | i | i | i | i
Nc1ccc(-c2cc(-c3cccc(N)c3)nc(-c3ccccc3)n2)cc1 | i | i | i | i | i | i
COc1ccccc1CN1CCCC2(CCN(C(=O)c3cccn3C)CC2)C1 | nt | i | nt | nt | nt | i
COc1ccc(-c2coc3ccc(OC4OC(COC(C)=O)C(OC(C)=O)C(OC(C)=O)C4OC(C)=O)c(OC(C)=O)c3c2=O)cc1 (stereo not given) | nt | i | nt | nt | nt | nt
CCN1CCN(Cc2c(O)ccc3c2O/C(=C\C=C\c2ccccc2)C3=O)CC1 | i | i | i | i | 11µM | i
O=C(NCCc1ccccc1)NC1CCCCC1 | ? | i | 0.56µM | 1.1µM | 11µM | 11µM
O=C(Nc1ccnc(-c2cccnc2)n1)c1cccc(Cl)c1Cl | i | i | i | i | i | i
COc1ccccc1CNC(=O)CN1CCN(S(=O)(=O)c2cccs2)CC1 | i | i | i | i | i | i
N#Cc1cc2c(nc1SCC(O)CS(=O)(=O)Cc1ccccc1)CCCC2 (stereo not given) | i | i | i | i | i[2.3 µM] | i
O=C(O)c1cc(-c2ccc(/C=C3/SC(=S)N(Cc4ccccc4)C3=O)o2)ccc1Cl | i | i | i | i | ? | i
COc1cc(/C=N/NC(=O)c2ccccn2)ccc1OC(=O)c1cccs1 | ? | nt | i | ? | 13µM | nt
COc1ccc(N2C(=O)CSC23C(=O)N(CC(=O)NC2CCCCC2)c2ccccc23)cc1 (stereo not given) | nt | nt | nt | nt | i | nt
Cc1ccccc1-n1c(SCC(N)=O)nc2sc(-c3ccccc3)cc2c1=O | i | i | i | i | i | i
CCCC1CCc2c(sc(NC(=O)c3cccs3)c2C(N)=O)C1 (stereo not given) | i | i | ? | ? | 3.4µM | i
CCc1ccc2oc(C(=O)Nc3nc(-c4ccccc4)ns3)c(C)c2c1 | nt | nt | nt | nt | 5.4µM | ?
O=C(/C=C/c1ccccc1)NNC(=O)c1ccco1 | i | nt | i | i | ? | nt
Cc1oc2ccc(O)c(CN(C)Cc3ccccc3)c2c1C(=O)Nc1cccc(Cl)c1C | nt | nt | nt | nt | i | i
O=C(COc1ccccc1)Nc1nc2cc3c(cc2s1)OCCO3 | ? | nt | i | i | i | nt
COc1cccc(C(=O)Nc2cc(-c3ccccc3)no2)c1 | nt | nt | nt | nt | 1.2µM | 15.8µM
SMILES | ELG1 genotox | KinaseGlo FLuc | Rab9 prom act | NPC1 promoter act | FLuc modulator | SMN2 splice enh
COc1ccc(OCC(=O)NC(=S)N2CCCc3ccccc32)cc1 | 10µM | i | i | i | 27µM | i
O=C(CCc1c[nH]c2ccccc12)N1CCN(S(=O)(=O)c2ccc(F)cc2)CC1 | i | nt | i | i | i | nt
Cc1cc(NC(=O)C2CCN(S(=O)(=O)c3cccc4nsnc34)CC2)ccc1Br | nt | nt | nt | nt | i | i
COC(=O)c1sc(NC(=S)NC(=O)c2ccccc2F)nc1C | ? | i | 1µM | ? | 8.5µM | i
Cc1ccc2nc(-c3ccccc3)cc(C(=O)N3CCN(S(=O)(=O)c4c(C)noc4C)CC3)c2c1 | i | nt | i | i | 5.4µM | nt
CC(=O)c1cccc(OCc2cc(C(=O)N(C)Cc3cnccn3)no2)c1 | ? | nt | 2.5µM | ? | ? | nt
O=C(NCCOc1ccc(Cl)cc1)c1ccc2c(c1)OCCO2 | ? | nt | 3.5µM | 3.2µM | 8.5µM | nt
Cc1nc2c(-c3ccc(Cl)cc3)cnn2c(N)c1-c1ccc(F)cc1 | 6.51µM | nt | ? | i | 1.69µM | nt
Cc1noc(C)c1C(=O)Nc1nnc(-c2ccccc2)s1 | i | i | i | i | 15µM | i
O=C(NC(=S)Nc1cccc(C(F)(F)F)c1)c1csnn1 | i | nt | i | i | i | nt
C/C(=N\N(C)C)C1=C(O)c2ccccc2C1=O | i | i | i | i | ? | i
Cc1ccc(OCC(=O)Nc2nnc(S(=O)(=O)N3CCCCCC3)s2)cc1 | i | nt | i | i | 9.53µM! | nt
CCOC(=O)N1CCN(C(=O)CNS(=O)(=O)c2c(C)cc(C)cc2C)CC1 | i | nt | i | i | i | nt
CCC(C)C(NC)C(=O)O (stereo not given) | nt | i | nt | nt | nt | i
Cc1ccc(Nc2nnc(-c3ccc4c(c3)OCO4)o2)c(C)c1 | ? | i[7.66 µM] | ? | ? | 8.49µM | i[9.22 µM]
CC1=NN(c2ccccc2)C(=O)C1C(=O)C(=O)Nc1ccc(F)cc1 (stereo not given) | ? | nt | 3.2µM | ? | 9.5µM | nt
Cc1ccc(-c2nn3c(C)nnc3c3ccccc23)cc1S(=O)(=O)N(C)CCO | 18µM | i | i | i | i | ?
COc1ccc(-n2nc(C(=O)NCC(=O)N3CCCC3)c3ccccc3c2=O)c(OC)c1 | i | nt | i | i | 13µM | nt
